Cruzain Triton = qHTS Assay for Promiscuous and Specific Inhibitors of Cruzain (with detergent) | 0.43% of 200,000 active | purified cruzain, Z-FR-AMC fluorescence, 0.01% Triton | Potency, µM, inactives show max response, negative = inhibition, usual class: inhibitors;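 also: plate controls were neutral wells for no effect and buffer without enzyme for full effect; nearly all actives have a fitted effect of over 40% in size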
Target sequence (P25779 123-467 limits assumed): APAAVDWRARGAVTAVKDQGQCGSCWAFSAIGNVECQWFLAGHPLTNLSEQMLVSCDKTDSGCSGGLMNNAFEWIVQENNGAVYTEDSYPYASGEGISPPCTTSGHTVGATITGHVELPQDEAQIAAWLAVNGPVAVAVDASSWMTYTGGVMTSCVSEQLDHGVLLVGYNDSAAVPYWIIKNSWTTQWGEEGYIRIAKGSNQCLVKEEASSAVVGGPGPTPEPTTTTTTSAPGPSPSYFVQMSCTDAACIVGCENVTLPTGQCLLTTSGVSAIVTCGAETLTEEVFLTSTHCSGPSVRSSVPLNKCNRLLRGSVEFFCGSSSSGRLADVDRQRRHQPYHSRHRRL
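Z-FR-AMC hydrolysis (2 uM substrate) by cruzain (1.5 nM) monitored kinetically at ex 360/em 450 nm after 15 min room-temperature compound exposure; 0.01% Triton X-100, pH 5.5, 5 mM DTT.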
Cruzain inh noDet = qHTS Assay for Promiscuous and Specific Inhibitors of Cruzain (without detergent) | Cruzipain (Trypanosoma cruzi), P25779 | purified cruzain, Z-FR-AMC fluorescence, no detergent | Potency, µM, for inactives: max response, negative = inhibition, usual class: inhibitors | 2.3% of 200,000 active | AID 1476, 2009;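 also: plate controls were enzyme without inhibitor for no effect and buffer without enzyme for full effect; nearly all actives have a fitted effect of over 40% in size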
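Detergent-free condition (0.00005% Triton X-100) in acetate buffer pH 5.5 with DTT. 1.5 nM enzyme and compound were pre-mixed 15 min, then 2 uM Z-FR-AMC substrate added; reaction progress from fluorescence change between first and third reads (60 s).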
An asterisk follows results filed as active; ? = inconclusive. Hits are enriched below; roughly 2.4% of the tested compounds scored in any of these assays. Calls follow the shape of the dose curve; as a rule, active = well fitted curve in the direction sought with a large enough effect; inconclusive = small, poorly fitted or top-dose-only effect, or another doubt; inactive = no such curve, though single readings can be large; an effect the other way counts as inactive or inconclusive. Potency is read from the fitted curve at half-maximal effect.

SMILES	Cruzain Triton	Cruzain inh noDet
COc1cccc(NC(=O)C2CCN(S(=O)(=O)c3c(C)noc3/C=C/c3cccs3)CC2)c1	-3%	16µM*
Cc1noc(C)c1CSc1nc2ccccc2c(=O)n1-c1ccc(Cl)cc1	1%	20µM*
O=C(N/N=C\c1cn(-c2ccccc2)nc1-c1ccccc1)c1ccc2c(c1)OCO2	0%	20µM*
CC(/C=N\Nc1nnc2c(n1)[nH]c1c(C)cccc12)=C\c1ccco1	2%	4µM*
COc1ccc(NC(=O)C2CCN(S(=O)(=O)c3ccc4[nH]c5c(c4c3)CCCCC5)CC2)cc1	2%	-30%
Cc1cc(C(=O)CN2C(=O)NC3(CCCc4ccccc43)C2=O)c(C)n1Cc1ccccc1 (stereo not drawn)	-3%	25µM*
COc1ccc(CN(Cc2ccco2)C(=O)c2ccccc2F)cc1	-4%	-3%
O=C(CSc1nnc(SCc2cccc3ccccc23)s1)N/N=C/c1c[nH]c2ccccc12	-4%	1%
NCOC(=O)Cc1ccc(Br)cc1	4%	-1%
CCn1c(=O)cc(OCC(=O)N2CCN(c3cccc(Cl)c3)CC2)c2ccccc21	-4%	-2%
COCCN1CN(S(=O)(=O)c2ccccc2)c2nc3ccccc3nc21	-13%	-3%
O=[N+]([O-])c1cc(-c2nc(-c3ccccc3)no2)ccc1N1CCOCC1	-2%	20%
CN(C)S(=O)(=O)c1cc(NC(=O)[C@H](Cc2ccccc2)N2C(=O)c3ccccc3C2=O)ccc1Cl	-4%	20µM*
CC(=O)c1ccc(NC(=O)NCCc2c[nH]c3ccccc23)cc1	-13%	-7%
N#CCC(=N)N1CCN(c2ccccc2)CC1	-3%	-4%
c1nc(NCCc2cnc[nH]2)c2[nH]cnc2n1	2%	6%
COc1cc(/C=C/c2nc(C#N)c(NC(C)c3ccccc3)o2)cc(OC)c1OC (stereo not drawn)	7%	?
Cc1nc(S(=O)(=O)c2ccc(Cl)cc2)c(NCc2ccccc2)o1	?	32µM*
O=C(O)CC1S/C(=N/N=C/C=C/c2ccccc2)NC1=O (stereo not drawn)	-17%	-3%
CN1/C(=C\C(=S)NC(=O)c2cccc(Br)c2)C(C)(C)c2ccccc21	3.5µM*	?
O=C(O)CCc1ccc(-c2ccccc2)[nH]1	-5%	-2%
Cc1ccc(-c2nnn(CC(=O)N(c3cccc(F)c3)C(C(=O)NC3CCCC3)c3ccco3)n2)o1 (stereo not drawn)	2%	6.3µM*
O=C(NCc1ccco1)c1cc(-c2cccs2)nc2ccccc12	-15%	-13%
CC(C)(C)NC(=O)CSc1nncn1-c1ccccc1	-2%	0%
O=C(CSc1nnc(SCc2cccc3ccccc23)s1)N/N=C/C=C/c1ccccc1[N+](=O)[O-]	-3%	10µM*
SMILES	Cruzain Triton	Cruzain inh noDet
COCCn1c(=O)c(-c2ccc(Cl)cc2)nc2cnc(N3CCOCC3)nc21	2%	4%
CC(=O)OC1CC2C(C)(C)C(O)CCC2(C)C2CC[C@]3(C)C(=CC(=O)OC3c3ccoc3)C12C (stereo partly drawn)	-2%	?
Cc1nnc(SCC2=C(C(=O)O)N3C(=O)[C@@H](NC(=O)Cn4cnnn4)[C@@H]3SC2)s1	2%	-1%
COc1ccc(/C=C/C(=O)c2cccs2)c(OC)c1	-3%	4%
O=S(=O)(c1ccc(-c2nc3ccccc3s2)cc1)N1CCCC1	3%	25µM*
CC(=O)c1ccc(NC(=O)C2CCN(S(=O)(=O)c3ccc4[nH]c5c(c4c3)CCCCC5)CC2)cc1	-2%	-16%
CCn1c2ccccc2c2cc(/C=N/NC(=O)c3ccccc3C)ccc21	-21%	32µM*
CCCOc1ccc(NC(=O)CC2C(=O)N(c3cccc(OC)c3)C(=O)N2CCc2ccncc2)cc1 (stereo not drawn)	-4%	?
COc1ccc(S(=O)(=O)NCCc2sc(-c3cccnc3)nc2C)c(F)c1	-7%	11%
CCc1ccc2occ(CC(=O)Nc3c(C(=O)Nc4ccc(C)cc4)oc4ccccc34)c2c1	0%	-13%
COc1cc(-c2ccno2)ccc1S(=O)(=O)N1CCN(c2cccc(Cl)c2)CC1	-2%	?
CCOC(=O)c1sc(/N=C/c2c(C)[nH]n(-c3ccccc3)c2=O)c(C#N)c1C	3%	5%
O=C(N/N=C/c1ccccc1[N+](=O)[O-])c1ccc(COc2ccccc2-c2ccccc2)cc1	-5%	13µM*
Cc1ccc2nc(NC(=O)c3ccc(S(=O)(=O)N4CCC(C)CC4)cc3)sc2c1	3%	-11%
COc1ccc(NC(=O)c2sc3nc4c(cc3c2N)CN(C(C)C)CC4)c(OC)c1	-9%	-3%
CC(Sc1nnc(NC2CCCCC2)s1)C(=O)Nc1ccc2c(c1)C(=O)c1ccccc1C2=O (stereo not drawn)	0%	16µM*
CCC1=Nc2cc(C(=O)NC3CCCC3)ccc2Sc2ccc(Cl)cc21	-3%	7.9µM*

From PubChem
